# Laboratory results as given in the supplement of paper PMC10849652.
# Targets with a hit are over-represented here; the source holds about 7,900 in all. About 0.6% of all pairs of compound and target were hits. Unmarked numbers belong to inactive results.
# Assays:
# Test in all cases: log2 fold change, soluble protein after heating vs DMSO (PISA); higher = thermal stabilisation; K562 cells, 10 uM, 30 min; active = over 0.2 and 3.5 SD of the protein, either way, in both replicates (recomputed)
# [1] = compound: NC(=O)Nc1cc(-c2cccc(F)c2)sc1C(=O)N[C@H]1CCCNC1
# Summary of the method: (§1)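 K562 cells at 2×10^6 cells/mL were exposed to 10 μM compound for 30 min, then aliquots were heated for 3 min across 48°C-58°C, pooled, and extracted in PBS containing 0.5% NP-40 at 4°C. The supernatant after 21,000xg for 90 min was taken as soluble protein and measured by TMTpro 16plex LC-MS/MS with channel sums equalised. Thermal stability is reported relative to control samples, with values from duplicates. Fold changes are given on a log2 scale.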
# [2] = compound: NC(=O)c1cnc(N[C@@H]2CCCC[C@@H]2N)nc1Nc1cccc(-n2nccn2)c1
# Summary of the method: as §1
# [3] = compound: NC1(c2ccc(-c3nc4ccn5c(=O)[nH]nc5c4cc3-c3ccccc3)cc2)CCC1
# Summary of the method: as §1
# [4] = compound: NCC(=O)Nc1ccc(-n2nc(C(F)(F)F)cc2-c2ccc3c(ccc4ccccc43)c2)cc1
# Summary of the method: as §1
# entinostat = compound: Nc1ccccc1NC(=O)c1ccc(CNC(=O)OCc2cccnc2)cc1 [entinostat]
# Summary of the method: as §1
# vorinostat = compound: O=C(CCCCCCC(=O)Nc1ccccc1)NO [vorinostat]
# Summary of the method: as §1
# citarinostat = compound: O=C(CCCCCCNC(=O)c1cnc(N(c2ccccc2)c2ccccc2Cl)nc1)NO [citarinostat]
# Summary of the method: as §1
# silmitasertib = compound: O=C(O)c1ccc2c(c1)nc(Nc1cccc(Cl)c1)c1ccncc12 [silmitasertib]
# Summary of the method: as §1
# [5] = compound: O=C1NC(=O)C(c2cnc3ccccn23)=C1c1cn2c3c(cc(F)cc13)CN(C(=O)N1CCCCC1)CC2
# Summary of the method: as §1
# [6] = compound: c1cc(OCCN2CCCCC2)cc(-c2n[nH]c3ccc(-c4nnc[nH]4)cc23)c1
# Summary of the method: as §1
# Sequence of UniProt Q7Z2Z2 (Q7Z2Z2 whole entry, looked up): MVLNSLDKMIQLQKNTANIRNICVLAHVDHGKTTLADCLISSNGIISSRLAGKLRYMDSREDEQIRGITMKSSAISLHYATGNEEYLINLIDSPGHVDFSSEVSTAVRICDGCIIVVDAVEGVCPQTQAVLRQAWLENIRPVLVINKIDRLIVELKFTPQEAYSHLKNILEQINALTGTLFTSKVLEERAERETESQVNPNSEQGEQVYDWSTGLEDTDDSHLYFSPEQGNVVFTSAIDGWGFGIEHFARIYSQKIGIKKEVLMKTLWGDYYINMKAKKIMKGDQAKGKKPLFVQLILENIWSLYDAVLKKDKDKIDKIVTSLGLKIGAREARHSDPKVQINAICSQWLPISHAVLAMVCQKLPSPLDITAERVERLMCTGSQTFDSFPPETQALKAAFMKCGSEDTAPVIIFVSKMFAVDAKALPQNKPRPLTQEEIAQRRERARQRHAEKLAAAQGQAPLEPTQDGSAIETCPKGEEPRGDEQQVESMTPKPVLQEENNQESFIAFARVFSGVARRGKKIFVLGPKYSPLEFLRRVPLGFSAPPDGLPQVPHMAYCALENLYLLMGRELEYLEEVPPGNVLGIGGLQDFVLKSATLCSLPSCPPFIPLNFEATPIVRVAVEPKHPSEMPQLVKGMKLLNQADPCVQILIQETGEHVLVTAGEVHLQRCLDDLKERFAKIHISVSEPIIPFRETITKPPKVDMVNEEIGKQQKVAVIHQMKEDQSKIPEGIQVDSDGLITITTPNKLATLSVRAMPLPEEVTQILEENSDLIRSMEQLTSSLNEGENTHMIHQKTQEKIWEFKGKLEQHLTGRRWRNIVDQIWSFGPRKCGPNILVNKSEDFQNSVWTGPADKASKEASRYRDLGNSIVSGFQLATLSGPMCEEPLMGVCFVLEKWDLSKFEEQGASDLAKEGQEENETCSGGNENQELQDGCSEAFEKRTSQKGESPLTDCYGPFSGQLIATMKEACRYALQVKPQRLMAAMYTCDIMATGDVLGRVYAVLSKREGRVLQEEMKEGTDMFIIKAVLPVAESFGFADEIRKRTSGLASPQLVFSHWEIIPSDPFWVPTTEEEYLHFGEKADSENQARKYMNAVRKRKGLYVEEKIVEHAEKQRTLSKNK
# Sequence of UniProt Q96A65 (Q96A65 whole entry, looked up): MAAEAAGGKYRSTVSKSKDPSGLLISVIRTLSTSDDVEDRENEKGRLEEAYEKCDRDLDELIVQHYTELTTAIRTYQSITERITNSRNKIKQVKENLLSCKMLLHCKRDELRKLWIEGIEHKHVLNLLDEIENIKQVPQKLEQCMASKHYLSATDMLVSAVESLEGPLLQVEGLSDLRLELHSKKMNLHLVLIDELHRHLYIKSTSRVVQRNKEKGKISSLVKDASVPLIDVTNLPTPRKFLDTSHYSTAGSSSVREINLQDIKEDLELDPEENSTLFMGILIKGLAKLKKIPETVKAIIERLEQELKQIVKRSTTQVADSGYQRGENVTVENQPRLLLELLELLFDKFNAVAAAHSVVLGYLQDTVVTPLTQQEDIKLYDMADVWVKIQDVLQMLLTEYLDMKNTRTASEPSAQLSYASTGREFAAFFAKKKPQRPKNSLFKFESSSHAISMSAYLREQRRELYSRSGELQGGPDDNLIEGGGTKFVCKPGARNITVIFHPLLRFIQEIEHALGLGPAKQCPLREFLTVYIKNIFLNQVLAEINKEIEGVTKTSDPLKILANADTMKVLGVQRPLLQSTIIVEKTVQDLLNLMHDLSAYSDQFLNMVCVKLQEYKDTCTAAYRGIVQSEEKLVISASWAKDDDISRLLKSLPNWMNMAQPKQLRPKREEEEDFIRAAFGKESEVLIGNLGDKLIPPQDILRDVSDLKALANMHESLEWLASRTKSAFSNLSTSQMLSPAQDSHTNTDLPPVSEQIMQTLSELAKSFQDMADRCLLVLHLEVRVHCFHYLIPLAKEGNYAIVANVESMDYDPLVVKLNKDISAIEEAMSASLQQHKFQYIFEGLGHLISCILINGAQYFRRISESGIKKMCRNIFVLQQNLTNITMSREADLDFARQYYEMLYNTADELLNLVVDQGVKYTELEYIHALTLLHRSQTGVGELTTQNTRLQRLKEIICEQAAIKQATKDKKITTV
# Sequence of UniProt Q16643 (Q16643 whole entry, looked up): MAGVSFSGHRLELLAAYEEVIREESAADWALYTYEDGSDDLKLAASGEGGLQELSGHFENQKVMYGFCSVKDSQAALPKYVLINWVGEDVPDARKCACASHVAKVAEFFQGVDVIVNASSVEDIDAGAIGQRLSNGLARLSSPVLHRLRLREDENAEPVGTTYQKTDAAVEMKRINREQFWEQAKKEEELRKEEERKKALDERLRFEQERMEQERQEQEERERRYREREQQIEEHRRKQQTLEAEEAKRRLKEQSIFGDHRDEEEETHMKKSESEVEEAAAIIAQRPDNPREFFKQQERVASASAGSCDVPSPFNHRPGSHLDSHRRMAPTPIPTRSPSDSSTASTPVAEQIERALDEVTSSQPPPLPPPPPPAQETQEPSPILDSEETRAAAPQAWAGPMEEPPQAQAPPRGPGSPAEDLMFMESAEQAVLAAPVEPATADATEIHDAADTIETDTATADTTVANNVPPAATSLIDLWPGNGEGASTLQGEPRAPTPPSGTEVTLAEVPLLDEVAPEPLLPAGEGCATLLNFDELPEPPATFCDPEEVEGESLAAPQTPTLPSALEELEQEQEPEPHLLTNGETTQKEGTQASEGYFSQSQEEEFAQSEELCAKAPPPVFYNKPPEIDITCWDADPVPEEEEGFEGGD
# Sequence of UniProt P26641 (P26641 whole entry, looked up): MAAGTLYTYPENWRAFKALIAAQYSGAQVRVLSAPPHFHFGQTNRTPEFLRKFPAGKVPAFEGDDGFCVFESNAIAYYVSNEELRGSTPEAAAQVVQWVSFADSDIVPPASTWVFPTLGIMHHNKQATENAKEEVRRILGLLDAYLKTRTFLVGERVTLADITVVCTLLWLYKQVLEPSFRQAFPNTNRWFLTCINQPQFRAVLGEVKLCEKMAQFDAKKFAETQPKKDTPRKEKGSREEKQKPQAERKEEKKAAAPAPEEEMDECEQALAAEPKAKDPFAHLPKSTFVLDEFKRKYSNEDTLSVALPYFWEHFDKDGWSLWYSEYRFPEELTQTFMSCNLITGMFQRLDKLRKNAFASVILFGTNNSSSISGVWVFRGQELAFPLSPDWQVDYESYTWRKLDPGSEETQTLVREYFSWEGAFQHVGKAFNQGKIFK
# Sequence of UniProt Q9UJU6 (Q9UJU6 whole entry, looked up): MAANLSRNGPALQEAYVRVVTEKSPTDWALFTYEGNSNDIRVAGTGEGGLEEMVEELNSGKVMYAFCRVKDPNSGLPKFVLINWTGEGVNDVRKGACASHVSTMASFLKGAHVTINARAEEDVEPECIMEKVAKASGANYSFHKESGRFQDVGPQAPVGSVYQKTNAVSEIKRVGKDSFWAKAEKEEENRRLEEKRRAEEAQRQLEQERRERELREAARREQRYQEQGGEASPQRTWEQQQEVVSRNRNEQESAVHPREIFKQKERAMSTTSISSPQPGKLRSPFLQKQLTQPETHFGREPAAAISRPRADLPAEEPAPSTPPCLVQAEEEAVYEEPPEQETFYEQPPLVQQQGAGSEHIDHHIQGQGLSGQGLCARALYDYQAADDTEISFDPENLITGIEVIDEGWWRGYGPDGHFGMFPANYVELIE
# Sequence of UniProt P98082 (P98082 whole entry, looked up): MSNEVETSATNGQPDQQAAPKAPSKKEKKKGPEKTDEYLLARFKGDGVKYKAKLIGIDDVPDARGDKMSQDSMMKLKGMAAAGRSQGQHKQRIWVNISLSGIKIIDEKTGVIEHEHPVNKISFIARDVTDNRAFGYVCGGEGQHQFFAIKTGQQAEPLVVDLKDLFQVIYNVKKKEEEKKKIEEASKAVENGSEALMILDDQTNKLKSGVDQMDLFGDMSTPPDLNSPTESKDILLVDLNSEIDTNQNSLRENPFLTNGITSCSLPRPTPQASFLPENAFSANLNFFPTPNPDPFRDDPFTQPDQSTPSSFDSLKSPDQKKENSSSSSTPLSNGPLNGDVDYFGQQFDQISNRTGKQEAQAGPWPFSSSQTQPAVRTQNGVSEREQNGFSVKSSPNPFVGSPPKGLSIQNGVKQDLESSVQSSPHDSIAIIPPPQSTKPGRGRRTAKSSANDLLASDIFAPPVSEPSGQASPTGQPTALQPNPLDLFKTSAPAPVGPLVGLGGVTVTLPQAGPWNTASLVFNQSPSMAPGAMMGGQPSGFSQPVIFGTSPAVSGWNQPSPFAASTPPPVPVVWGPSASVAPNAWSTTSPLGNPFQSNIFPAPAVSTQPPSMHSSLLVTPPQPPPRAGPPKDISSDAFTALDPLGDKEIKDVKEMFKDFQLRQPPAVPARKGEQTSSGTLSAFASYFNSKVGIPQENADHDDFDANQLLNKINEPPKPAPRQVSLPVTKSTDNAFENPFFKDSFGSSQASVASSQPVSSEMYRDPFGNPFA
# Sequence of UniProt Q15392 (Q15392 whole entry, looked up): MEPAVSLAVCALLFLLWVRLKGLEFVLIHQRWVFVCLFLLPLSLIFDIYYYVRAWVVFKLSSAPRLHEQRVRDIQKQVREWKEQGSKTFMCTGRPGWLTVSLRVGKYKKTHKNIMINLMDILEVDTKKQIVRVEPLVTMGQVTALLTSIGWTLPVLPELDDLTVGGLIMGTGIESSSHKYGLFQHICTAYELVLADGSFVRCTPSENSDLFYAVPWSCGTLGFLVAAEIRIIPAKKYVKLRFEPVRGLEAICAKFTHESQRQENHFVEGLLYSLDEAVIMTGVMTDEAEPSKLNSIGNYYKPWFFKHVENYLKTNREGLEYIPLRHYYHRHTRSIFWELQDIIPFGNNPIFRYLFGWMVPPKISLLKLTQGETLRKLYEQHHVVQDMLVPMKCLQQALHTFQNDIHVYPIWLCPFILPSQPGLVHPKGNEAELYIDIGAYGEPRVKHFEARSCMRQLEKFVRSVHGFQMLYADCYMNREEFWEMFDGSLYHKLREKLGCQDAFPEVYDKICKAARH
# Sequence of UniProt Q96DA6 (Q96DA6 whole entry, looked up): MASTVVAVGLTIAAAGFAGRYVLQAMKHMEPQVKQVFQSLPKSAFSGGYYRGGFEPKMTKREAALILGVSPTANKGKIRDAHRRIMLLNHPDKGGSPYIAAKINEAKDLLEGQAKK
Target,log2 fold change [1],log2 fold change [2],log2 fold change [3],log2 fold change [4],log2 fold change (entinostat),log2 fold change (vorinostat),log2 fold change (citarinostat),log2 fold change (silmitasertib),log2 fold change [5],log2 fold change [6]
DYNC1I2 isoform 5 (UniProt Q13409),-0.021,-0.016,-0.023,0.059,-0.018,-0.044,0.015,0.004,-0.012,0.004
DNAJC19 (UniProt Q96DA6),-0.014,0.004,-0.017,-0.006,0.004,-0.03,0.024,-0.018,0.01,-0.015
DYRK1A isoform 2 (UniProt Q13627),-0.225 (active),-0.034,-0.115,-0.064,0.028,0.056,0,-0.292 (active),-0.029,
F5 (UniProt P12259),-0.095,-0.08,0.048,-0.024,-0.045,-0.016,-0.019,0.127,0.084,0.002
DHRS1 (UniProt Q96LJ7),-0.118,-0.047,0.184,0.095,-0.082,-0.098,-0.237,0,0.834 (active),0.291
EEF1G isoform 2 (UniProt P26641),-0.005,-0.039,-0.1,0.011,0.036,0.059,0.035,0.014,0.003,-0.046
CTSA (UniProt P10619),0.031,0.092,-0.067,-0.013,0.001,-0.03,-0.005,0.044,-0.023,0.134
DDX27 (UniProt Q96GQ7),0.002,0.04,0.198,0.123,-0.106,-0.039,-0.103,0.087,0.326,-0.218
DDX46 (UniProt Q7L014),-0.185,-0.087,-0.178,-0.197,0.095,0,0.103,0.018,-0.243,0.084
EXOC8 (UniProt Q8IYI6),0.044,-0.044,-0.373 (active),-0.039,0.108,0.051,0.084,0.035,0.045,-0.062
DBNL isoform 3 (UniProt Q9UJU6),0.021,-0.022,-0.109,-0.061,-0.003,-0.01,0.063,0.058,0.012,0.007
DDX39A (UniProt O00148),-0.067,-0.04,0.057,-0.042,-0.003,0.048,-0.006,-0.011,-0.107,-0.233
DBN1 isoform 3 (UniProt Q16643),0.098,0.027,-0.039,-0.003,-0.036,0.128,-0.032,0.066,-0.03,-0.053
EXOC4 (UniProt Q96A65),0.081,-0.216,-0.205,-0.051,0.078,0.174,0.16,0.091,0.044,-0.094
EBNA1BP2 (UniProt Q99848),0.05,0.006,0.195,0.158,-0.029,0.133,0.041,0.151,0.352,-0.292
DFFB (UniProt O76075),0.028,-0.064,-0.037,0.069,0,0.016,0.057,0.087,0.048,-0.08
DBT (UniProt P11182),-0.009,0.003,0.005,-0.021,-0.042,0.006,-0.011,0.027,0.022,-0.093
CTSC (UniProt P53634),0.019,-0.015,-0.11,0.086,-0.053,-0.016,0.015,-0.053,-0.057,0.063
EDC3 (UniProt Q96F86),-0.162,-0.229,-0.119,-0.075,0.07,0.154,0.042,-0.047,-0.068,-0.152
DCAF10 (UniProt Q5QP82),-0.018,-0.02,0.026,0.033,-0.021,-0.015,0.08,0.122,-0.028,0.357 (active)
DAB2 (UniProt P98082),-0.006,-0.033,-0.124,0.016,-0.026,-0.066,0.037,0.102,0.001,-0.041
FAM50A (UniProt Q14320),0.003,-0.008,-0.087,-0.082,0.045,0.011,0.095,0.071,-0.001,-0.019
CTSV (UniProt O60911),0,-0.066,-0.296,-0.052,-0.063,-0.029,-0.008,0.027,-0.105,0.165
CUEDC2 (UniProt Q9H467),0,-0.105,-0.043,-0.056,-0.009,-0.039,0.096,0.008,-0.055,0.002
CYFIP1 (UniProt Q7L576),-0.088,-0.029,-0.143,0.003,0.02,-0.025,0.031,0.009,-0.039,-0.064
EFL1 (UniProt Q7Z2Z2),0.001,-0.023,-0.106,-0.026,0.025,0.071,0.047,0.017,-0.025,-0.023
DHRS3 (UniProt O75911),-0.032,-0.047,-0.081,-0.06,0.05,-0.084,0.024,0.009,0.046,-0.06
DNTTIP2 (UniProt Q5QJE6),0.14,-0.054,0.155,0.029,-0.03,0.045,0.016,0.102,-0.028,-0.095
DHCR24 (UniProt Q15392),-0.022,-0.037,0.048,-0.024,-0.082,-0.012,0,-0.018,0.041,1.08 (active)
EXOC6 (UniProt Q8TAG9),-0.052,-0.091,-0.258,-0.078,0.045,0.324 (active),0.023,0.049,0.03,0.007
